From the supplement of paper PMC8253809
“And” between values parts separate entries of the source, which are not always exact repeats. Identical values can stand only once.

Key:
Assay in all cases: growth inhibition (% activity, log2 RLU normalised to DMSO / staurosporine); higher = more growth inhibition
Conditions in all cases: 33 µM
[1] = tested on: DIPGX29 (H3.3 K27M diffuse intrinsic pontine glioma line)
In short: (§1)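 The growth-inhibition value is the median over replicates. pHGG cell lines and H9-derived neural stem cells on Geltrex-coated 384-well plates received approved drugs by pin tool at a single final concentration of about 33 μM, in triplicate, for 7 days at 37 °C, 5% CO2. CellTiter-Glo luminescence was log2-transformed and normalised per plate to % activity between solvent and positive control wells.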

[2] = tested on: DIPGX37 (H3.3 K27M diffuse intrinsic pontine glioma line)
In short: as §1

[3] = tested on: DIPGX7 (H3.3 K27M diffuse intrinsic pontine glioma line)
In short: as §1

[4] = tested on: DIPGX9 (diffuse intrinsic pontine glioma line)
In short: as §1

[5] = tested on: HGGX39 (paediatric high-grade glioma line)
In short: as §1

[6] = tested on: HGGX6 (H3.3 G34R paediatric high-grade glioma line)
In short: as §1

[7] = tested on: HNSC
In short: as §1

[8] = tested on: SUDIPGIV (diffuse intrinsic pontine glioma line)
In short: as §1

[9] = tested on: SUDIPGVI (diffuse intrinsic pontine glioma line)
In short: as §1

[10] = tested on: SUDIPGXIII (diffuse intrinsic pontine glioma line)
In short: as §1

Compound	growth inhibition [1]	growth inhibition [2]	growth inhibition [3]	growth inhibition [4]	growth inhibition [5]	growth inhibition [6]	growth inhibition [7]	growth inhibition [8]	growth inhibition [9]	growth inhibition [10]
CNC(=O)c1cc(Oc2ccc(NC(=O)Nc3ccc(Cl)c(C(F)(F)F)c3)cc2)ccn1	35.1%	67.2%	28.2%	25.6%	50.7%	32%	76.1%	41.2%	60.7%	69.3%
CN1CCCCC1CCN1c2ccccc2Sc2ccc([S+](C)[O-])cc21 (stereo not given)	-1.62%	1.07%	-1.12%	-0.108%	-0.329%	-0.926%	1.22%	-1.02%	-0.796%	1.03%
NC(=O)c1ncn([C@@H]2O[C@H](CO)[C@@H](O)[C@H]2O)c1N	1.44%	1.81%	1.73%	2.02%	2.08%	0.815%	5.91%	0.00762%	2.75%	-1.11%
Cc1cccc(C)c1OCC(=O)N[C@@H](Cc1ccccc1)[C@@H](O)C[C@H](Cc1ccccc1)NC(=O)[C@H](C(C)C)N1CCCNC1=O	-0.115%	1.21%	-0.846%	1.07%	-0.0767%	1.3%	0.148%	-2.8%	-1.16%	-0.606%
Nc1nc2ccc(OC(F)(F)F)cc2s1	2.99%	4.46%	3.41%	4.59%	2.04%	2.46%	4.46%	-0.776%	2.57%	1.66%
CN(C)[C@@H]1C(O)=C(C(=O)NCN2CCCC2)C(=O)[C@@]2(O)C(O)=C3C(=O)c4c(O)cccc4[C@@](C)(O)[C@H]3C[C@@H]12	-1.08%	-1.26%	-0.844%	0.66%	-0.334%	0.151%	-2.27%	0.0649%	2.48%	0.413%
Nc1nc(=O)c2c([nH]1)NC[C@H](CNc1ccc(C(=O)N[C@@H](CCC(=O)O)C(=O)O)cc1)N2C=O	1.44%	1.17%	2.14%	0.677%	1.92%	0.872%	35.4%	2.82%	-2.53%	0.25%
Cc1nc(-c2ccc(OCC(C)C)c(C#N)c2)sc1C(=O)O	0.052%	-0.105%	1.2%	1.34%	2.02%	3.15%	-1.07%	-0.558%	-0.306%	1.95%
C[N+](C)(C)CCCCCC[N+](C)(C)C	-5.28%	-1.26%	0.491%	-2.94%	-1.88%	-5.38%	11.7%	-2.32%	-9.56%	0.369%
CCc1ccc(CCOc2ccc(CC3SC(=O)NC3=O)cc2)nc1 (stereo not given)	-2.15% and 0.83%	-2.01% and 4.22%	-1.47% and 2.56%	-0.422% and 2.5%	-0.303% and 4.55%	0.514% and 3.43%	-3.49% and 4.18%	-1.64% and 1.36%	-1.48% and 2.8%	-2.58% and 1.07%
O=C(NCCN1CCOCC1)c1ccc(Cl)cc1	0.0777%	-0.588%	-0.129%	-0.472%	-0.0669%	-0.698%	-1.63%	-0.786%	-1.17%	0.934%
CCCNC(=O)NS(=O)(=O)c1ccc(Cl)cc1	2.28%	4.25%	2.73%	6.15%	3.29%	2.21%	9.27%	2.61%	2.64%	0.944%
CCCCc1oc2ccc(NS(C)(=O)=O)cc2c1C(=O)c1ccc(OCCCN(CCCC)CCCC)cc1	58.9%	57.4%	57%	57.4%	56.2%	60.2%	55.5%	57.7%	59.4%	24.1%
C[C@]12CCC(=O)C=C1CC[C@@H]1[C@@H]2[C@@H](O)C[C@@]2(C)[C@H]1CC[C@]2(O)C(=O)CO	1.76%	3.35%	0.297%	4.32%	3.81%	2.56%	-1.17%	-0.15%	3.46%	0.475%
COc1ccc2[nH]cc(CCNC(C)=O)c2c1	-2.35%	-0.423%	-1.32%	-1.49%	-1.11%	-2.19%	-1.52%	-1.67%	-0.827%	-1.28%
COc1ccccc1OCC(O)COC(N)=O (stereo not given)	-0.505%	1.65%	0.111%	0.273%	0.0917%	1%	-1.62%	-1%	0.561%	-0.184%
CC1(C)[C@H](C(=O)O)N2C(=O)C[C@H]2S1(=O)=O	2.32% and -0.376%	-0.186% and 1.2%	3.29% and 0.579%	2.15% and 2.67%	4.9% and 2.16%	1.21% and -0.215%	11.1% and 0.73%	1.62% and -0.448%	2.58% and 1.67%	0.364% and -0.373%
CCOC(=O)c1c(CSc2ccccc2)n(C)c2cc(Br)c(O)c(CN(C)C)c12	0.0747%	-1.13%	3.04%	0.402%	0.0757%	-2.62%	53.4%	-4.36%	-8.38%	3.61%
Nc1nc2[nH]cc(CCc3ccc(C(=O)N[C@@H](CCC(=O)O)C(=O)O)cc3)c2c(=O)[nH]1	1.3%	1.02%	2.83%	0.403%	-0.372%	-2.22%	-0.517%	2.12%	-1.22%	1.32%
Clc1ccc(CSC(Cn2ccnc2)c2ccc(Cl)cc2Cl)cc1 (stereo not given)	3.26%	-0.102%	3.59%	1.99%	11.1%	8.31%	9.42%	16.1%	3.55%	10.8%
C=C1[C@H](CO)[C@@H](O)C[C@@H]1n1cnc2c(=O)[nH]c(N)nc21	-0.461%	0.828%	-0.963%	1.66%	0.038%	2.68%	0.984%	-0.629%	0.432%	2.42%

Compound	growth inhibition [1]	growth inhibition [2]	growth inhibition [3]	growth inhibition [4]	growth inhibition [5]	growth inhibition [6]	growth inhibition [7]	growth inhibition [8]	growth inhibition [9]	growth inhibition [10]
OCC(O)CN1CCN(c2ccccc2)CC1 (stereo not given)	-2.77%	-0.131%	-2.09%	-1.86%	-1.17%	-1.7%	-3.11%	-1.45%	-3.65%	-0.744%
[Na+].[Na+].[Na+].[O]=[V]([O-])([O-])[O-]	-1.42%	0.923%	-1.78%	0.306%	0.285%	-0.94%	-0.354%	-2.76%	-0.971%	1.36%
C=CC(=O)N1CCC[C@@H](n2nc(-c3ccc(Oc4ccccc4)cc3)c3c(N)ncnc32)C1	6.19%	0.894%	0.519%	7.17%	1.36%	12.5%	10.8%	-2.32%	2.15%	-9.86%
CC(C)[N+]1(C)[C@@H]2CC[C@H]1C[C@@H](OC(=O)C(CO)c1ccccc1)C2 (stereo not given in full)	-0.758%	3.5%	0.48%	0.945%	1.73%	2.16%	-1.56%	-0.725%	2.4%	0.743%
Cn1c([N+](=O)[O-])cnc1COC(N)=O	0.121%	3.86%	2.76%	0.536%	2.55%	-0.567%	7.72%	2.41%	2.16%	0.864%
CNS(=O)(=O)CCc1ccc2[nH]cc(C3CCN(C)CC3)c2c1	0.0879%	3.2%	0.944%	1.8%	1.37%	-0.244%	1.62%	1.09%	2.79%	-1.47%
CS(=O)(=O)Nc1ccc([N+](=O)[O-])cc1Oc1ccccc1	0.913%	1.17%	0.12%	0.568%	2.03%	-1.72%	27.3%	-3.67%	-1.3%	-2.23%
O=C(CCCCCCC(=O)Nc1ccccc1)NO	46.8%	23.9%	51.7%	49.5%	18.5%	33.7%	70.6%	44.9%	38.5%	28%
Cc1ncc([N+](=O)[O-])n1CCO	-0.678%	-1.76%	-1.15%	0.881%	1.6%	-4.16%	22.3%	0.605%	0.0318%	-3.67%
C#CC1(O)CCC2C3CCc4cc(OC)ccc4C3CCC21C (stereo not given)	0.518%	-0.765%	-0.178%	1.8%	0.428%	1.53%	-0.897%	-1.25%	2.06%	-0.164%
c1ccc2c(CC3=NCCN3)cccc2c1	0.509%	1.82%	1.78%	1.2%	4.23%	-1.48%	10%	1.67%	3.03%	1.34%
CNNCc1ccc(C(=O)NC(C)C)cc1	2.14%	-0.517%	2.87%	1.95%	3.29%	0.0869%	6.38%	-0.464%	2.55%	-0.216%
Nc1ccn(C[C@@H](CO)OCP(=O)(O)O)c(=O)n1	1.21%	2.43%	1.32%	1.05%	-0.556%	-0.434%	3.12%	2.09%	1.15%	1.19%
COC(=O)Nc1nc2cc(Sc3ccccc3)ccc2[nH]1	6.86%	10.3%	8.12%	9.42%	10.7%	10.1%	77%	10.8%	4.78%	3.48%
NC(=O)OCC(COC(N)=O)c1ccccc1	1.09%	2.98%	1.52%	0.912%	0.666%	0.329%	2.74%	0.15%	2.19%	1.32%
NS(=O)(=O)c1cc2c(cc1Cl)NC(C(Cl)Cl)NS2(=O)=O (stereo not given)	1.16%	4.01%	3.24%	5.41%	4.4%	5.05%	-0.78%	-3.21%	2.47%	0.0927%
COc1cc2nc(N3CCN(C(=O)C4CCCO4)CC3)nc(N)c2cc1OC (stereo not given)	1.51%	-0.298%	0.774%	0.282%	2.19%	-0.97%	28%	2.95%	-1.11%	-3.7%
Nc1nc(O)c2ncn(CCC(CO)CO)c2n1	-0.633%	1.72%	0.291%	-0.106%	0.105%	-0.242%	0.639%	0.184%	1.56%	0.273%
CCOC(CN1CCN(CC(C)C(=O)c2ccccc2)CC1)c1ccccc1 (stereo not given)	-0.933%	-1.59%	-1.24%	-0.121%	2.63%	1.64%	-3.21%	-1.87%	-0.901%	13.1%
COc1c2occc2cc2ccc(=O)oc12	-0.546%	-5.42%	-1.53%	-1.09%	-2.13%	-2.24%	0.777%	-2.41%	-9.54%	-0.581%
